# Bioassay records (PubChem BioAssay)
# The list is a sample of the results.
# aSyn UTR act = Activators via SNCA 5'UTR binding, MLPCN; alpha-synuclein 5'UTR reporter, activators screen; activity score, % (tested at 7.5 µM), hits read low; hit rate 7.1% among 300,000; AID 1814, 2009; in the data active = activity score below about -60%
# Starred values were filed as active, the others as inactive.
SMILES,aSyn UTR act
COc1cc(C2=NOC(C(=O)Nc3ccc(C(C)=O)cc3)C2)cc(OC)c1OC (configuration not stated),-80*
Cc1ccc(NC(=S)NNC(=O)c2nn(C)cc2Cl)cc1,-90*
C/C(=N\OC(=O)c1ccc(F)cc1)c1sc(-c2ccc(Cl)cc2)nc1C,-211*
Clc1ccc2c(N/N=C/c3cccnc3)ccnc2c1,-81*
Cc1cc(-c2ccco2)c(C#N)c2nc3ccccc3n12,-100*
Cc1cccc2c1-c1sc(C(=O)N3CCCCC3)cc1CO2,-100*
CNc1oc(-c2ccc(OCc3ccccc3)cc2)nc1C#N,-96*
COc1ccc(Nc2oc(-c3ccc(Cl)cc3)nc2C#N)cc1,-77*
O=C1c2ccccc2-c2c1nc1c([n+]2[O-])CCCC1,-97*
Nc1c(C(=O)Nc2ccc3c(c2)OCCO3)nnn1Cc1cccc(Cl)c1,-153*
CCOc1ccc(NC(=O)c2nccnc2CO)cc1,-120*
COc1cc(SC)ccc1C(=O)Nc1ncc(C)s1,98
O=C(O)/C(=C\C(=O)c1ccccc1)Nc1ccccc1,-91*
Cc1c(NC(=O)c2ccc([N+](=O)[O-])o2)cccc1-c1nc2ncccc2o1,-228*
O=C(COc1ccc(Br)cc1CO)Nc1ccccc1F,-181*
Cc1cccc2c1-c1sc(C(=O)Nc3cccnc3)cc1CO2,-118*
CCCn1c(SCc2nc3ccccc3s2)n[nH]c1=O,-165*
O=C(Nc1nccs1)c1c(O)c2c([nH]c1=O)CCCC2,-209*
Cc1ccc(CNC(=O)c2ccc3c(=O)c(O)c(-c4ccc(C)cc4)[nH]c3c2)cc1,94
CCCN1C(=O)S/C(=C/c2ccc(N3CCOCC3)o2)C1=O,-83*
Cc1csc2ncc(C(=O)Nc3ccc4c(c3)OCCO4)c(=O)n12,-169*
CN1CCN(c2ccc(NC(=O)c3ccc(Cl)cc3Cl)cc2)CC1,-136*
C=CCOC(=O)c1c(C)nc2cc3c(cc2c1C)OCO3,-101*
CCOc1ccc2nc3sc(C(=O)N4CCN(C)CC4)c(N)c3cc2c1,-80*
Cc1c(O)ccc(/C=N/Nc2nc(-c3cccnc3)nc3ccccc23)c1O,-77*
SMILES,aSyn UTR act
COc1ccccc1OCCCCOc1ccccc1F,-71*
CCOc1ccc(OCCN2C(=O)c3ccccc3C2=O)cc1,-94*
O=C(Nc1nnc(-c2ccc3c(c2)CCCC3)o1)C1CCCCC1,-84*
O=C(CCCN1C(=O)S/C(=C\c2ccccc2)C1=O)NNC(=O)c1ccccc1O,83
COc1ccc(/C=C/C(=O)Nc2cccc(S(=O)(=O)NC3=NCCCCC3)c2)cc1,-67*
COc1cccc(NC(=O)C(=O)N/N=C(\C)CC(=O)Nc2ccc(NC(C)=O)cc2)c1,-196*
Cc1ccc(/C=N/N2CCN(c3ccccn3)CC2)cc1,-105*
C#CC(=O)N(c1ccc(OC)cc1OC)C(C(=O)NC1CCCC1)c1cccs1 (configuration not stated),92
Cc1cccc(Nc2nc(N)c([N+](=O)[O-])c(N3CCCC(C)C3)n2)c1 (configuration not stated),59
Cc1ccccc1-c1nc(-c2ccc(NC(=O)c3ccc(Br)o3)cc2)no1,-199*
Nc1ccc2nc(-c3ccccc3)[nH]c2c1,-126*
COc1ccccc1Nc1nc(NCCO)nc(N)c1[N+](=O)[O-],61
CCn1c(SCC(O)c2ccccc2)nnc1-c1ccccc1 (configuration not stated),-70*
Cc1ccc(N=Nc2cc(C)ccc2N)cc1,61
O=C(Nc1ccc(Cl)cc1)Nc1cccc2nsnc12,-126*
c1ccn2cc(CSc3nnc4ccccn34)nc2c1,-90*
Cc1ccc(Cl)c(N/C=C/C(=O)c2ccccc2)c1,-144*
CCCn1cnc2cc(NCc3cccc(OC)c3)ccc21,-141*
O=C(Nc1ccccc1F)Oc1cccc(OC(=O)Nc2ccccc2F)c1,-108*
CN(C(=O)c1ccco1)c1nc(-c2ccc(Cl)cc2)cs1,-140*
O=C1C(Nc2ccc(O)cc2)=C/C(=N/S(=O)(=O)c2cccs2)c2ccccc21,114
O=C(CCl)Nc1cccc(-c2cnc3ccccc3n2)c1,-622*
Cc1cc(NC(=O)c2cc(-c3ccc(O)cc3)on2)no1,-62*
COC(=O)Cn1c(=NC(=O)c2ccc(Cl)s2)sc2cc(F)ccc21,-111*
CC(C)NC(=O)c1ccc(-c2ccccc2C(F)(F)F)o1,-131*
SMILES,aSyn UTR act
COC(=O)c1sccc1-c1ccc(C(=O)Nc2cccnc2)o1,-76*
O=C(Cc1nc2ccccc2[nH]1)c1ccc(Cl)cc1,-80*
O=C(Nc1ccc(F)cc1F)c1cc2n(n1)C(C(F)(F)F)C1CCCCC1N2 (configuration not stated),-69*
FCCCOc1ccc(/C=N/OCc2ccc(Cl)cc2)cc1,-70*
COc1ccc(C(=O)NC2=NCCS2)cc1,-91*
Cc1[nH]c2ccccc2c1/C=C(\C#N)C(=O)NC1CC1,-80*
CCCc1ccc(Oc2cc(C)nc(N3CCOCC3)n2)cc1,-63*
CCC(C)N1CC(O)=C(c2nc3ccccc3[nH]2)C1=N (configuration not stated),-80*
